Our source for the growth inhibition, inhibition and outcome values is PubChem BioAssay.

Test [1] can be described thus: antimalarial activity against Dd2 strain (AID 2302;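 active means growth inhibition above 50% at the single 2 µM test dose, taken to imply half-maximal potency below 2 µM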;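 further: 0% = DMSO untreated growth and 100% = chloroquine plus artemisinin killed control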). To be noted: P. falciparum Dd2 in RBCs, LDH growth readout, 72 h; at 2 µM; active compounds read high.
Test [2] in a line: human hepatoma cell viability loss – ATP luminescence, cytotoxicity control for P. falciparum antimalarial project, primary screen (AID 2303;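 active means inhibition above 50%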;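 further: 0% = DMSO wells and 100% = digitonin-killed cells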). The conditions noted are these: HepG2 viability, 24-48 h, at 10 µM, active compounds read high.
Test [3] has as its target L-lactate dehydrogenase (Plasmodium falciparum (isolate CDC / Honduras)) (UniProt Q27743). Kind of test: PfLDH activity inhibition – cell lysate, 3D7 strain, counter-screen for P. falciparum growth inhibition project (AID 2304).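 Further: 0% = vehicle and 100% = reference inhibitor.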 The conditions noted are these: P. falciparum 3D7 crude extract, LDH APAD/NBT absorbance; at 2 µM; active compounds read high.
A short description of test [4]: inhibition of 3D7 malaria parasite growth – strain 3D7 (AID 2306).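 Further: 0% = DMSO wells and 100% = chloroquine plus artemisinin control wells.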 To be noted: P. falciparum 3D7 erythrocytic growth, LDH absorbance, 72 h; at 2 µM; active compounds read high.
Test [5] has as its target Calcium-dependent protein kinase 1 (Plasmodium falciparum (isolate 3D7)) (UniProt P62344). Kind of test: PfCDPK1 kinase inhibitors, biochemical, TCAMS library (AID 1159585; cut-off not given, nearly all actives have IC50 up to about 0.98 µM;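 further: inhibitors leave more ATP so luminescence rises with inhibition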). The conditions noted are these: recombinant PfCDPK1, Kinase-Glo ATP depletion luminescence. Background: In Kinase-Glo more light means more ATP remaining.
Test [6] has as its target Plasmodium falciparum protein kinase 6 (PK6, PF3D7_1337100) (UniProt Q8IDW1). Kind of test: PfPK6 kinase inhibitors, biochemical, TCAMS library (AID 1159586). To be noted: recombinant PfPK6, Kinase-Glo ATP depletion luminescence.
The target of test [7] is Protein kinase 7 (PK7), Plasmodium falciparum 3D7 (PF3D7_0213400) (UniProt Q7YTF7). Kind of test: inhibition of Plasmodium PK7 catalytic activity – biochemical, TCAMS antimalarial set, Kinase-Glo luminescence (AID 1159587). The conditions noted are these: recombinant PfPK7, Kinase-Glo ATP depletion luminescence.
Sequence of Protein kinase 7 (PK7), Plasmodium falciparum 3D7 (PF3D7_0213400) (Q7YTF7 1-343): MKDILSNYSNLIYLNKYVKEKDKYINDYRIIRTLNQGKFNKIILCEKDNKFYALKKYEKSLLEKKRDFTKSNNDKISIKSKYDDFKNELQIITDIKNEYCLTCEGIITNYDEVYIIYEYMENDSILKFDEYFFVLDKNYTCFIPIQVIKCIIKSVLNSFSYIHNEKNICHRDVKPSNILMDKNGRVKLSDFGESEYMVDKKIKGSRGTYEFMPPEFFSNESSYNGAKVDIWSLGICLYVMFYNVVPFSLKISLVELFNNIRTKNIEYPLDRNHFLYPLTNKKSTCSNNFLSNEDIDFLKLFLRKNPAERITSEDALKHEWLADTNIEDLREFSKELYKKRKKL
Test [8] deals with Calcium-dependent protein kinase 4 (Plasmodium falciparum (isolate 3D7)) (UniProt Q8IBS5). Kind of test: PfCDPK4 kinase inhibitors, biochemical, TCAMS library (AID 1159588; cut-off not given, nearly all actives have IC50 up to about 0.91 µM). To be noted: recombinant PfCDPK4, Kinase-Glo ATP depletion luminescence.
Sequence of Calcium-dependent protein kinase 4 (Plasmodium falciparum (isolate 3D7)) (Q8IBS5 whole entry, looked up): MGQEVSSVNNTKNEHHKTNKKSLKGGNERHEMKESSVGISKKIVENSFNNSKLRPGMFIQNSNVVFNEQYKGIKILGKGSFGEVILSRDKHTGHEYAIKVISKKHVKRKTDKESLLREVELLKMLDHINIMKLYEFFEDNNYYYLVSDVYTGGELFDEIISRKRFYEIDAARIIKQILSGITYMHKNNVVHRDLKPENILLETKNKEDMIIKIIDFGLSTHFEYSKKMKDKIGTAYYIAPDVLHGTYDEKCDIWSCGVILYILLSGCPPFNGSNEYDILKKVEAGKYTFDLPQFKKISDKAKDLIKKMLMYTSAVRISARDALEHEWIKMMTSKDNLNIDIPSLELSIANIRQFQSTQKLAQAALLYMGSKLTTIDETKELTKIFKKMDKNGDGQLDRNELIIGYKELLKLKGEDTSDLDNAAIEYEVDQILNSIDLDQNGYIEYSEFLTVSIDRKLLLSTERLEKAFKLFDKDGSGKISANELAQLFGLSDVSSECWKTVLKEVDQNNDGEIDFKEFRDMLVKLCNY

A number with no mark means an inactive call. For some of these results: Results with a measured potency or affinity are listed apart. Calls of active or inactive are those of the source. Unless noted, how the calls were made is not given here.

Sequence of Plasmodium falciparum protein kinase 6 (PK6, PF3D7_1337100) (Q8IDW1 1-305): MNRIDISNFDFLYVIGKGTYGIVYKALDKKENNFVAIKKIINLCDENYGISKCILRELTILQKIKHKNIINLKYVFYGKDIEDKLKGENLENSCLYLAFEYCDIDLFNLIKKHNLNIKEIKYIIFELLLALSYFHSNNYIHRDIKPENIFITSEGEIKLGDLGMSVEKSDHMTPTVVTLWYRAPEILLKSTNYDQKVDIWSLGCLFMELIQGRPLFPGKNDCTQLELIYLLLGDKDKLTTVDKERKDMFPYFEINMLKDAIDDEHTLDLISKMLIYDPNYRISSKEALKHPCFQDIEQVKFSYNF
Sequence of Calcium-dependent protein kinase 1 (Plasmodium falciparum (isolate 3D7)) (P62344 whole entry, looked up): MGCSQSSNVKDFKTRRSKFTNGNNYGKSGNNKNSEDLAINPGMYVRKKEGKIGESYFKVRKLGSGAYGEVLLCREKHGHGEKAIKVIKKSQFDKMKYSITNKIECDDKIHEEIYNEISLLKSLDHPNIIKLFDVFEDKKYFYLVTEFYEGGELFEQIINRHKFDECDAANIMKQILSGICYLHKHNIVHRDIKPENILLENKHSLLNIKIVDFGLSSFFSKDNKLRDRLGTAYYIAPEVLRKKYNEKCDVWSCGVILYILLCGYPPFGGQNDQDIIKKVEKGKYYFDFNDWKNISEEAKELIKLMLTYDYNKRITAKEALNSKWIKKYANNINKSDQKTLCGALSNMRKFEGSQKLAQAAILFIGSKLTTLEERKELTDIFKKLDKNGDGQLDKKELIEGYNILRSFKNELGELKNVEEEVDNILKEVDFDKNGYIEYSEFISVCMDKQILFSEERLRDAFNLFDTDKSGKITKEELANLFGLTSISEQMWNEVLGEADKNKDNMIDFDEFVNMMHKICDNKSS
Sequence of L-lactate dehydrogenase (Plasmodium falciparum (isolate CDC / Honduras)) (Q27743 whole entry, looked up): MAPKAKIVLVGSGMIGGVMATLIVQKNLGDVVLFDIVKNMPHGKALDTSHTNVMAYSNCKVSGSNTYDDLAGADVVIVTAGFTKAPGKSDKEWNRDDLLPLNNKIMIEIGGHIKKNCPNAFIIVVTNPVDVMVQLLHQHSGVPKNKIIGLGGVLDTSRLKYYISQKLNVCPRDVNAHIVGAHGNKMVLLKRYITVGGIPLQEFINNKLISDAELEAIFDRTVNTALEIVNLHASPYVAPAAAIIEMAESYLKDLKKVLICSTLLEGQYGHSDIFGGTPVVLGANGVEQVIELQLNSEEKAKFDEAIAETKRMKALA

`COc1ccc2c(NN=Cc3ccccc3Cl)ccnc2c1`: the growth inhibition in test [1] is 46%; in test [4] it was 99% (active). Besides, the inhibition (in general, the drop in the measured response relative to a control, in per cent) was 10% in test [2] and -6% in test [3]. Further, the result in test [5], in test [6], in test [7] and in test [8] was inactive.
On to `O=C(NCc1cccs1)[C@H](Cc1ccccc1)Nc1ccnc(NCCc2ccc(F)cc2)n1`, for which the results for the growth inhibition in test [1] and in test [4] were 52% (active) and 85% (active), respectively. Moreover, the values for the inhibition in test [2] and in test [3] were 1% and -2%, respectively. Also, the result in test [5], in test [6], in test [7] and in test [8] was inactive.
In the case of `Cc1cc2cc(/C=C/C(=O)NC3CCC(CCN4CCc5ccc(C#N)cc5CC4)CC3)ccc2[nH]1` (stereo not given), the growth inhibition is 49% in test [1] and 85% (active) in test [4]. The inhibition was 6% in test [2] and -1% in test [3]. Besides, the outcome in test [5], in test [6], in test [7] and in test [8] was inactive.
Regarding `O=C(c1cccs1)N1N=C(c2cccs2)CC1c1cccc([N+](=O)[O-])c1` (stereo not given), the growth inhibition was 27% in test [1] and 95% (active) in test [4]. The inhibition is 5% in test [2] and -10% in test [3]. Also, the outcome in test [5], in test [6], in test [7] and in test [8] was inactive.
Take `CCN(CC)CCc1ccc2c(=O)cc(CCc3cccc(F)c3F)n(CC(=O)N(C)Cc3ccc(-c4ccc(C(F)(F)F)cc4)cc3)c2c1`: the growth inhibition was 45% in test [1] and 97% (active) in test [4]. Further, the inhibition is 98% (active) in test [2] and 1% in test [3]. In addition, the outcome in test [5], in test [6], in test [7] and in test [8] was inactive.
For `Cc1ccc(C2CCN(CCCCNC(=O)c3ccc(NC(=O)c4ccc(Cl)cc4)cc3)CC2)c(OCC2CC2)c1`, the figures for the growth inhibition in test [1] and in test [4] were 95% (active) and 101% (active), respectively. In addition, the results for the inhibition in test [2] and in test [3] were 63% (active) and 0%, respectively. In addition, the result in test [5], in test [6], in test [7] and in test [8] was inactive.
Consider `CN1CCCC(CN2CCN(Cc3ccc(-c4ccc(-c5nc6ccc(F)cc6[nH]5)s4)cc3)CC2)C1` (stereo not given), for which the growth inhibition was 100% (active) in test [1] and 101% (active) in test [4]. Further, the inhibition is 73% (active) in test [2] and -2% in test [3]. The result in test [5], in test [6], in test [7] and in test [8] was inactive.
For `c1ccc(-c2ccc(-c3nc4ccccc4[nH]3)cc2)cc1`, the growth inhibition in test [1] is 83% (active); in test [4], 93% (active). In addition, the inhibition is 10% in test [2] and -5% in test [3]. In addition, the outcome in test [5], in test [6], in test [7] and in test [8] was inactive.
Regarding `c1ccc2[nH]c(-c3ccc(-c4ccc(CN5CCCCC5)cc4)cc3)nc2c1`, the results for the growth inhibition in test [1] and in test [4] were 100% (active) and 99% (active), respectively. Moreover, the inhibition was 27% in test [2] and 2% in test [3]. Besides, the outcome in test [5], in test [6], in test [7] and in test [8] was inactive.
As to `CN1CCCN(Cc2ccc(-c3ccc(NC(=O)c4ccc(Cl)cc4)cc3)cc2)CC1`, the values for the growth inhibition in test [1] and in test [4] were 67% (active) and 96% (active), respectively. In addition, the inhibition is 58% (active) in test [2] and 3% in test [3]. The result in test [5], in test [6], in test [7] and in test [8] was inactive.
On to `CC12CCC(C(=O)N(CC(O)Cn3c4ccc(Cl)cc4c4cc(Cl)ccc43)C1=O)C2(C)C` (stereo not given), for which the growth inhibition in test [1] was 99% (active); in test [4] it was 100% (active). Moreover, the results for the inhibition in test [2] and in test [3] were -1% and -5%, respectively. The outcome in test [5], in test [6], in test [7] and in test [8] was inactive.
For the compound `CC(C)(C)c1nn(-c2ccccc2)c2[nH]c(=O)c(CNCc3ccccc3)cc12`, the growth inhibition in test [1] is 91% (active); in test [4], 90% (active). For the same compound, the figures for the inhibition in test [2] and in test [3] were 5% and 2%, respectively. The result in test [5], in test [6], in test [7] and in test [8] was inactive.
Consider `CC(=O)N(C)c1cccc(C(=O)Nc2cccc(-c3cccc(-c4nc5ccc(C(F)(F)F)cc5[nH]4)c3)c2)c1`, for which the growth inhibition was 41% in test [1] and 97% (active) in test [4]. Further, the inhibition in test [2] is 49%; in test [3], -5%. Besides, the outcome in test [5], in test [6], in test [7] and in test [8] was inactive.
For the compound `COc1ccc(NC(=O)c2ccc3[nH]c(-c4ccc(Cl)cc4)cc3c2)cc1OCCN(C)C`, the growth inhibition in test [1] was 78% (active); in test [4] it was 100% (active). The values for the inhibition in test [2] and in test [3] were 32% and 2%, respectively. In addition, the result in test [5], in test [6], in test [7] and in test [8] was inactive.
As for `CN(C)CCOc1ccnc2ccc(NC(=O)Cc3ccc(-c4ccncc4)c4ccccc34)cc12`, the growth inhibition in test [1] and in test [4] was 100% (active) throughout. In addition, the inhibition in test [2] was 10%; in test [3], -6%. The result in test [5], in test [6], in test [7] and in test [8] was inactive.
On to `Cc1cc(C)c2[nH]cc(C(=O)O)c(=O)c2c1`, for which the growth inhibition was 60% (active) in test [1] and 93% (active) in test [4]. The inhibition was -1% in test [2] and -6% in test [3]. For the same compound, the outcome in test [5], in test [6], in test [7] and in test [8] was inactive.
With `N#CCCN1CCN(Cc2cccc(-c3ccc(-c4nc5ccc(F)cc5[nH]4)cc3)c2)CC1`, the growth inhibition was 35% in test [1] and 100% (active) in test [4]. Also, the inhibition in test [2] was 18%; in test [3] it was -2%. The result in test [5], in test [6], in test [7] and in test [8] was inactive.
`CC(C)c1ccc(NC(=O)c2cccc(CN3CCCN(CC4CCCCC4)CC3)c2)cc1`: the growth inhibition was 59% (active) in test [1] and 85% (active) in test [4]. The values for the inhibition in test [2] and in test [3] were 62% (active) and 2%, respectively. The outcome in test [5], in test [6], in test [7] and in test [8] was inactive.
As for `CC(C)(C)Oc1ccc(C[C@@H]2NC3(C(=O)N(Cc4ccc(Cl)c(Cl)c4)c4ccccc43)C3C(=O)N(c4ccc(Br)cc4)C(=O)C32)cc1` (stereo not given in full), the growth inhibition was 25% in test [1] and 86% (active) in test [4]. Further, the figures for the inhibition in test [2] and in test [3] were 1% and 6%, respectively. In addition, the outcome in test [5], in test [6], in test [7] and in test [8] was inactive.
For `Cc1ccoc1C(=O)Nc1ccc(-c2cccc(-c3nc4c(C)cccc4[nH]3)c2)cc1`, the growth inhibition is 69% (active) in test [1] and 95% (active) in test [4]. Further, the figures for the inhibition in test [2] and in test [3] were 15% and -4%, respectively. Also, the outcome in test [5], in test [6], in test [7] and in test [8] was inactive.
